The results in this text go back to PubChem BioAssay (NCATS).

SMILES strings stand for the structures. “And” between values parts separate entries of the source, which are not always exact repeats. Equal values may be shown once. Results filed as inconclusive are left out. The source made the active and inactive calls. Unless noted, the call rests on the fitted dose curve; in most records, active means well fitted curve in the direction sought with a large enough effect; inconclusive means small, poorly fitted or top-dose-only effect, or another doubt; inactive means no such curve, though single readings can be large; an effect the other way counts as inactive or inconclusive.

Assay [1] can be described thus: P-glycoprotein substrates identified in KB-3-1 adenocarcinoma cell line, qHTS therapeutic library screen (AID 1346986). Further: nearly all actives have a fitted effect of over 60% in size. The procedure, abridged:
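In 1536-well format, 500 cells/well received pinned compound titrations and were incubated 72 h, 5% CO2. Viability was read by CellTiter-Glo; cytotoxic if AC50 < 10 uM and efficacy >50%.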
A general note: In qHTS, concentration-response curves come from the screen itself.

Assay [2] in a line: P-glycoprotein substrates identified in KB-8-5-11 adenocarcinoma cell line, qHTS therapeutic library screen (AID 1346987). Further: nearly all actives have a fitted effect of over 65% in size. Further: potency means the concentration at half of the fitted maximal effect. In a few lines: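 Luminescence from CellTiter-Glo, read 5 min after addition, quantified survival of KB-8-5-11 (P-gp-overexpressing) cells exposed to compounds for 72 h. AC50 was derived from concentration-response curves.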
Assay [3] can be described thus: qHTS of pediatric cancer cell lines to identify multiple opportunities for drug repurposing: Primary screen for TC32 cells (AID 1347089). Further: nearly all actives have a fitted effect of over 60% in size. Further: potency means the concentration at half of the fitted maximal effect. In a few lines: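 Luminescent CellTiter-Glo read-out of metabolically active TC32 cells after 48 h compound exposure. Primary: MIPE 11-point, 0.78 nM–46 µM; NPC 8-point, 0.59 nM–46 µM. Confirmatory: 11-point dilutions.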
Assay [4] is described as follows: qHTS of pediatric cancer cell lines to identify multiple opportunities for drug repurposing: Primary screen for A673 cells (AID 1347092). Further: nearly all actives have a fitted effect of over 45% in size. Further: potency means the concentration at half of the fitted maximal effect. In a few lines:
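A673 cells (500-1,000 cells/well in growth media) were pre-incubated 5 h at 37 degrees C, then exposed to compounds for 48 h. Viability was read as CellTiter-Glo luminescence; concentration-response curves came directly from the primary screen.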

A short description of assay [5]: qHTS of pediatric cancer cell lines to identify multiple opportunities for drug repurposing: Primary screen for SK-N-MC cells (AID 1347093). Further: potency means the concentration at half of the fitted maximal effect. In a few lines:
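Metabolically active cells were quantified by ATP-dependent luminescence (CellTiter-Glo, 15 min at room temperature) following 48 h treatment. Cells had been plated at 500-1,000 per well and settled for 5 h beforehand.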

The nature of assay [6]: qHTS of pediatric cancer cell lines to identify multiple opportunities for drug repurposing: Primary screen for BT-37 cells (AID 1347094). Further: potency means the concentration at half of the fitted maximal effect. The procedure, abridged:
(§1)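 Phenotypic viability qHTS, 48 h compound exposure, CellTiter-Glo luminescence read-out; multi-concentration dosing so that potency and efficacy derive directly from the primary screen's curves.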

Assay [7] can be described thus: qHTS of pediatric cancer cell lines to identify multiple opportunities for drug repurposing: Primary screen for NB-EBc1 cells (AID 1347095). Further: potency means the concentration at half of the fitted maximal effect. In a few lines: as §1
Assay [8] is described as follows: qHTS of pediatric cancer cell lines to identify multiple opportunities for drug repurposing: Primary screen for U-2 OS cells (AID 1347096). Further: nearly all actives have a fitted effect of over 50% in size. Further: potency means the concentration at half of the fitted maximal effect. In a few lines:
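Viability after 48 h compound treatment at 37C, 500-1,000 cells/well, read as ATP luminescence with CellTiter-Glo. Primary screens used 11-point (MIPE, 0.78 nM-46 µM) or 8-point (NPC, 0.59 nM-46 µM) final concentrations; follow-up screens used 11-point dilutions.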

Assay [9] can be described thus: NS1 protein of Zika virus - qHTS assay to identify small molecule inhibitors in human HEK 293 cells (AID 1347053). Further: nearly all actives have a fitted effect of over 55% in size. Further: potency means the concentration at half of the fitted maximal effect. In a few lines: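 Read-out is a two-antibody TR-FRET for ZIKV NS1, normalized between uninfected cells and infected cells. Compound added 1 h before MR766 infection at MOI 0.5; human HEK 293 cells incubated 24 h, 37 C.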
A short description of assay [10]: qHTS of pediatric cancer cell lines to identify multiple opportunities for drug repurposing: Primary screen for DAOY cells (AID 1347090). Further: nearly all actives have a fitted effect of over 55% in size. Further: potency means the concentration at half of the fitted maximal effect. In a few lines:
(§2)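 Viability measured as metabolically active cells via CellTiter-Glo luminescence following 48 hours of compound exposure, 11-point dilutions in confirmatory testing. 500-1,000 cells/well plated 5 hours before dosing; controls were DMSO and 2.3 µM bortezomib.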

Assay [11] in a line: qHTS of pediatric cancer cell lines to identify multiple opportunities for drug repurposing: Primary screen for SJ-GBM2 cells (AID 1347091). Further: potency means the concentration at half of the fitted maximal effect. The procedure, abridged: as §2
A short description of assay [12]: qHTS of pediatric cancer cell lines to identify multiple opportunities for drug repurposing: Primary screen for Saos-2 cells (AID 1347097). Further: nearly all actives have a fitted effect of over 40% in size. Further: potency means the concentration at half of the fitted maximal effect. In a few lines: as §1
Assay [13] is described as follows: qHTS of pediatric cancer cell lines to identify multiple opportunities for drug repurposing: Primary screen for SK-N-SH cells (AID 1347098). Further: nearly all actives have a fitted effect of over 65% in size. Further: potency means the concentration at half of the fitted maximal effect. The procedure, abridged:
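Cells (500-1,000/well) rested 5 h, then received compounds for 48 h; metabolically active cells were measured by CellTiter-Glo luminescence. Final concentrations spanned up to 46 µM (MIPE, 11-point) or 0.59 nM-46 µM (NPC, 8-point) in primary screens, 11-point in follow-ups.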

The nature of assay [14]: Natriuretic polypeptide receptor (hNpr1) antagonism - Pilot counterscreen GloSensor control cell line (AID 1347045; calls by dose curve; further: potency means the concentration at half of the fitted maximal effect). The procedure, abridged:
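Cells were first seeded and incubated overnight at 37C, then loaded with 2% GloSensor substrate for 2 h. Compounds were added for 30 min at room temperature, followed by a baseline read, 50 uM SNP and a final read after 20 min.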
A general note: Counterscreens check selectivity or assay interference.

Assay [15] has as its target T1, Tyrosine-protein phosphatase non-receptor type substrate 1 (Homo sapiens) + Leukocyte surface antigen CD47 (Homo sapiens) (UniProt P78324+Q08722). Put plainly: CD47-SIRPalpha protein protein interaction - LANCE assay qHTS validation (AID 1347057; active means well fitted curve in the direction sought with a large enough effect in the signal ratio, with a control signal flat, not every such curve was filed as active; the % refers to the signal ratio; further: series mostly up to about 38 µM). In a few lines: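 Inhibition of soluble CD47/SIRPalpha ectodomain association by titrated compounds, measured as 665/615 nm time-resolved FRET ratio after sequential 30 min room-temperature incubations.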
In general terms: Time-resolved FRET reads energy transfer from a long-lived donor to a nearby acceptor.

The target of assay [16] is T1, Tyrosine-protein phosphatase non-receptor type substrate 1 (Homo sapiens) + Leukocyte surface antigen CD47 (Homo sapiens). Nature of the assay: CD47-SIRPalpha protein protein interaction - Alpha assay qHTS validation (AID 1347059).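 Further: bead proximity luminescence from CD47 binding SIRPalpha after compound preincubation with SIRPalpha.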 In a few lines: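 SIRPalpha-biotin 25 nM + cpd, 30 min RT, dark; add CD47-His 12.5 nM, 30 min; add Ni-NTA/SAV beads 10 ug/mL, 30 min; AlphaScreen. Buffer PBS pH 7.4 + 0.05% IGEPAL CA-630. Non-biotinylated SIRPalpha as control inhibitor.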

Assay [17] has as its target Parathyroid hormone/parathyroid hormone-related peptide receptor (Homo sapiens) (UniProt Q03431). Nature of the assay: qHTS for PTHR1 Agonists: Optimization Screen against the NCGC LOPAC library (AID 1347079).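 Further: GloSensor cAMP luminescence in HEK-293 GP2 cells expressing human PTHR1 with IBMX.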 The procedure, abridged:
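HEK-293 GP2 cells, PTHR1 + GloSensor cAMP; 3000 cells/well, o/n. Luciferin + IBMX 0.5mM each (stock), 1 hr 37C. Cpd titration, 1 hr 37C. Lum after 15 min RT. Ctrl M-PTH(1-15) top 10uM.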

Assay [18] in a line: qHTS of pediatric cancer cell lines to identify multiple opportunities for drug repurposing: Primary screen for NB1643 cells (AID 1347099). Further: nearly all actives have a fitted effect of over 50% in size. Further: potency means the concentration at half of the fitted maximal effect. In a few lines: as §1
In assay [19] the target is Atrial natriuretic peptide receptor 2 (Homo sapiens) (UniProt P20594). Nature of the assay: Natriuretic polypeptide receptor (hNpr2) antagonism - Pilot subtype selectivity assay (AID 1347050; calls by dose curve). In a few lines: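 Luminescence from a genetically encoded cGMP luciferase biosensor in hNpr2-expressing HEK293 cells is read before and 20 min after adding 1 nM hNppC. Test compounds, in interplate 1:5 titrations, are added 30-50 min ahead of the agonist.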
Chain of Atrial natriuretic peptide receptor 2 (Homo sapiens) (P20594 whole entry, looked up): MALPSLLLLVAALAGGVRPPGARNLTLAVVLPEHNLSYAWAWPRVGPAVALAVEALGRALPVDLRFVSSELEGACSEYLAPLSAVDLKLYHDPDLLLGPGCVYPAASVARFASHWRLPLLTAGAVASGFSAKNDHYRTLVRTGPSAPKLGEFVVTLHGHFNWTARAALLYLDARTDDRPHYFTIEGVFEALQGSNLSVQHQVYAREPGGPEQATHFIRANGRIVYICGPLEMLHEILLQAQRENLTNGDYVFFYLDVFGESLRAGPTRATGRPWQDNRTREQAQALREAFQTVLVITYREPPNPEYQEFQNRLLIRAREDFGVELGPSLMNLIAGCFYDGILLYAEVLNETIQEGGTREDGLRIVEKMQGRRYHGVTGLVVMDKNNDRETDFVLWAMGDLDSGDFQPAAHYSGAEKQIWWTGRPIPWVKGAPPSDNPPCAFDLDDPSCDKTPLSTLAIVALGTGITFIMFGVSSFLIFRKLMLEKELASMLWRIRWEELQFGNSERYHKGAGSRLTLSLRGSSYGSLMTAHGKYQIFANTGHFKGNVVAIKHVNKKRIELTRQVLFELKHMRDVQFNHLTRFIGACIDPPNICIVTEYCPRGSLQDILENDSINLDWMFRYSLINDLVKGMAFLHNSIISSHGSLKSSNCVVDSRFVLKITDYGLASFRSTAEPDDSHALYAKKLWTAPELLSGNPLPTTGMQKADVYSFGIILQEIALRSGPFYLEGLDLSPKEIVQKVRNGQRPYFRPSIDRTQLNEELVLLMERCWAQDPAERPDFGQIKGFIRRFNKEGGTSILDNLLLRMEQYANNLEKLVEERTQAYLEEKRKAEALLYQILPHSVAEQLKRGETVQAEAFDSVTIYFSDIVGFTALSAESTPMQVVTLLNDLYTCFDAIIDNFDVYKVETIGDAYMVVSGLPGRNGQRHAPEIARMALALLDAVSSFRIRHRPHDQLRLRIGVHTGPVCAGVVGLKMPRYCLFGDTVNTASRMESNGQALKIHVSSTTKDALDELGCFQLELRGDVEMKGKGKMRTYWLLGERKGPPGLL

Assay [20] has as its target T1, Tyrosine-protein phosphatase non-receptor type substrate 1 (Homo sapiens) + Leukocyte surface antigen CD47 (Homo sapiens). Put plainly: CD47-SIRPalpha protein protein interaction - HTRF assay qHTS validation (AID 1347058; active means well fitted curve in the direction sought with a large enough effect in the signal ratio, not every such curve was filed as active; the % refers to the signal ratio; further: series mostly up to about 38 µM). In a few lines: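 Soluble extracellular domains (6His-CD47, Avi-tag-biotinylated SIRPalpha) in PBS pH 7.4 with 0.05% IGEPAL CA-630. Compounds were preincubated 30 min at RT with CD47 and anti-His-Eu, then SIRPalpha and SAV-XL665 were added. TR-FRET 665/615 ratio.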

T1 sequence (P78324 whole entry, looked up, the tested form may be a part): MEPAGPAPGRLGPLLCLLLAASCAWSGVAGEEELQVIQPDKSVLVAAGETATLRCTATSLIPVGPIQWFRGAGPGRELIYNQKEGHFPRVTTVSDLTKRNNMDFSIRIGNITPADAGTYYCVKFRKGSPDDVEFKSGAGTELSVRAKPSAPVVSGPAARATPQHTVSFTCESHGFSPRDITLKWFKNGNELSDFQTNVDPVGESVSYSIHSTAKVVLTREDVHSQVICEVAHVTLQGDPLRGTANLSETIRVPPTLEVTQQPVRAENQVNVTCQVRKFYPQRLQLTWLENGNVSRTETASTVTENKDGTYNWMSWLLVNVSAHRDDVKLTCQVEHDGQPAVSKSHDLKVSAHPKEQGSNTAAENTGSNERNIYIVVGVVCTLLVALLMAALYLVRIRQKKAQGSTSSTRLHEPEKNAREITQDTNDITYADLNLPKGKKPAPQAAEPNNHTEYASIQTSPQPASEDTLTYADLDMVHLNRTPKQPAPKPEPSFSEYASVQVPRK
T1 sequence (Q08722 whole entry, looked up, the tested form may be a part): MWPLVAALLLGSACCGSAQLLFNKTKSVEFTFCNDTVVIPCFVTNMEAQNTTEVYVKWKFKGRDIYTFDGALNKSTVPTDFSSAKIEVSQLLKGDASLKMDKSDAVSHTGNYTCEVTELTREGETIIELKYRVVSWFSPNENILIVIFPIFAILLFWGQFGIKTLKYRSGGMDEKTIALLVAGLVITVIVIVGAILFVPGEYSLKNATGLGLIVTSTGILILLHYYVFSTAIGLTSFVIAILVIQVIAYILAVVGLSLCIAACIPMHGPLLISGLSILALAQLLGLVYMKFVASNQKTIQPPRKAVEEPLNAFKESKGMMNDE
Chain of Parathyroid hormone/parathyroid hormone-related peptide receptor (Homo sapiens) (Q03431 whole entry, looked up): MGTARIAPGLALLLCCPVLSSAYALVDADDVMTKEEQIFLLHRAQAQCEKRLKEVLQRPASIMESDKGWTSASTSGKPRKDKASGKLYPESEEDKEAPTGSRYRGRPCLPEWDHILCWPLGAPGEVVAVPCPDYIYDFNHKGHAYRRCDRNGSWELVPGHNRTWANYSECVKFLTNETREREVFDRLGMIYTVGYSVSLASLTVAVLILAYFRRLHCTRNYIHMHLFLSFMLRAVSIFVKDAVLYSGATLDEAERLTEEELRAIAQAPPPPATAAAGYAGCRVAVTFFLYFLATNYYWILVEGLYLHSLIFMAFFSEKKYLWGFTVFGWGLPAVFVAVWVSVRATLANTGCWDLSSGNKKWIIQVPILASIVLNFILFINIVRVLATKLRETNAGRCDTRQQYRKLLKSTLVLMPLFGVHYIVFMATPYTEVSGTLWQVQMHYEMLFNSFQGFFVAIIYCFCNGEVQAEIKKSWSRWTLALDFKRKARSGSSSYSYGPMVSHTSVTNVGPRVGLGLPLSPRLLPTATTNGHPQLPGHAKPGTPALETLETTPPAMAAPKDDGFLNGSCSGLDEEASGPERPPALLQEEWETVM

Take `CC(C)(C(=O)NCC(F)(F)C(F)(F)F)C(=O)N[C@@H]1C(=O)Nc2ccccc2-c2ccccc21`: the Potency result in [1], in assay [2], in assay [3] and in [8] was “inactive” in each case. Moreover, the Potency was 0.0935 µM (active) in assay [4], 3.72 µM (active) in [5], 769 nM (active) in assay [6] and 4.69 µM (active) in assay [7].
As to `CC(C)n1nc(-c2ccc3oc(N)nc3c2)c2c(N)ncnc21`, the Potency in assay [2] was 1.3 nM (active) and 32.6 nM (active); in assay [9], 20.9 nM (active); in assay [3], 11.7 nM (active); in [10], 0.0148 µM (active); in assay [11], 1.9 nM (active); in assay [4] it was 0.0037 µM (active). Also, the Potency in assay [5] is 0.001 µM (active); in [6], 4.3 nM (active); in assay [7], 0.0132 µM (active); in assay [8], 0.148 µM (active); in assay [12], 0.935 µM (active); in assay [13], 21.5 µM (active).
Regarding `CC1(C)CCC2=C(O1)c1ccccc1C(=O)C2=O`, the Potency entry in [2], in [9], in assay [3] and in [8] was “inactive” each time. Further, the Potency in [14] is 14.7 µM (active); in assay [4], 23.5 µM (active); in assay [5], 23.5 µM (active); in assay [7] it was 18.7 µM (active); in [12] it was 18.7 µM (active); in [18] it was 23.5 µM (active). The result in assay [15], in [16] and in assay [17] was inactive.
As for `CC(C)NCC(O)COc1cccc2[nH]ccc12` (configuration not stated), the Potency entry in [2], in assay [14], in assay [9], in assay [3], in assay [10] and in [11] was “inactive” in each case. In addition, the Potency entry in assay [4], in assay [6], in [7], in [8], in assay [13] and in [18] was “inactive” throughout. Moreover, the outcome in [19], in assay [15], in assay [20], in [16] and in [17] was inactive.
On to `O=C(Nc1cc(Cl)cc2c1[nH]c1cnccc12)c1cccnc1`, for which the Potency result in assay [1], in assay [2], in assay [3], in [8] and in assay [12] was “inactive” each time. In addition, the Potency was 14.8 µM (active) in assay [4], 4.18 µM (active) in [5] and 24.1 µM (active) in assay [13].
As to `O=C(NOCC(O)CO)c1cc(Br)c(F)c(F)c1Nc1ccc(I)cc1F` (configuration not stated), the Potency result in assay [2], in [9], in [3] and in assay [6] was “inactive” each time. The Potency in assay [10] was 14.8 µM (active); in assay [4], 9.35 µM (active); in assay [5], 0.132 µM (active).
For the compound `COc1ncc(-c2ccc3nccc(-c4ccnnc4)c3c2)cc1NS(=O)(=O)c1ccc(F)cc1F`, the Potency in [2] is 2.96 µM (active) and 29.1 nM (active); in assay [9], 41.8 nM (active); in assay [3], 2.6 nM (active); in assay [10], 4.69 µM (active); in assay [11] it was 1 nM (active); in assay [4], 0.0743 µM (active). Moreover, the Potency is 0.001 µM (active) in assay [5]; 61.1 nM (active) in [6]; 0.001 µM (active) in [7]; 7.43 µM (active) in assay [8]; 1.52 µM (active) in [13].
With `COc1ccc(-n2c(C)c([N+](=O)[O-])c3ccc(O)cc32)cc1`, the Potency entry in [2], in [9], in assay [3], in assay [10], in assay [11] and in [7] was “inactive” in each case. For the same compound, the Potency entry in [8] and in assay [12] was “inactive” each time. Further, the Potency is 7.43 µM (active) in assay [4], 1.18 µM (active) in assay [5], 19.2 µM (active) in assay [13] and 5.9 µM (active) in assay [18].
Regarding `N#Cc1ccc(NC(=O)Nc2ccccc2Br)c2n[nH]nc12`, the Potency result in assay [2], in [9], in assay [3], in assay [10] and in [12] was “inactive” each time. Further, the Potency in assay [4] is 23.5 µM (active); in assay [5], 26.4 µM (active).
With `Clc1ccc(-c2nc3sccn3c2C=NOCc2ccc(Cl)c(Cl)c2)cc1`, the Potency result in assay [2], in [9], in [3], in [10], in [11] and in assay [6] was “inactive” each time. Further, the Potency entry in assay [8] was “inactive”.
